Experimental data published in PubChem BioAssay (Tox21).
Inconclusive results are not listed. The source made the active and inactive calls. Unless noted, calls follow the shape of the dose curve; as a rule, active = well fitted curve in the direction sought with a large enough effect in the repeat runs; inconclusive = weak or mixed curves; inactive = flat fitted curve, though single readings scatter.

Experiments:
[1] = qHTS assay to test for compound auto fluorescence at 535 nm (green) in HEK293 cells (AID 720680); details: green autofluorescence 485/535 nm; series mostly up to 91.3 µM
[2] = qHTS assay to test for compound auto fluorescence at 460 nm (blue) in HEK293 cell free culture (AID 720681); details: cell-free medium, autofluorescence 405/460 nm (blue); series mostly up to 91.3 µM
Summary of the method: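 Test compounds were pinned into cell-free culture medium (DMEM with 10% FBS) and fluorescence was read directly at Ex/Em 405/460 nm. Signals were expressed as fluorescence equivalents of triamterene, with DMSO vehicle as control.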

[3] = qHTS assay to test for compound auto fluorescence at 535 nm (green) in HEK293 cell free culture (AID 720682); details: cell-free medium, green autofluorescence 485/535 nm, active compounds read high; series mostly up to 91.3 µM
Summary of the method: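 Using fluorescein as calibrant, autofluorescence was quantified at 485/535 nm in cell-free DMEM containing 10% FBS after pintool addition of compound or vehicle.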

[4] = qHTS assay to test for compound auto fluorescence at 590 nm (red) in HEK293 cell free culture (AID 720683); details: cell-free medium autofluorescence, Ex540/Em590 red; series mostly up to 91.3 µM
Summary of the method: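 Tox21 10K library compounds were pinned into cell-free DMEM with 10% FBS and fluorescence was read at excitation 540 nm. Activity is expressed as Rose Bengal sodium equivalency.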

[5] = qHTS assay to test for compound auto fluorescence at 590 nm (red) in HepG2 cell free culture (AID 720684); details: cell-free medium autofluorescence, red 540/590 nm; series mostly up to 91.3 µM
Summary of the method: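 Measured in medium alone (MEM containing 10% FBS) following pintool addition of compound; emission at 590 nm with 540 nm excitation, referenced to Rose Bengal sodium.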

[6] = qHTS assay to test for compound auto fluorescence at 460 nm (blue) in HepG2 cell free culture (AID 720685); details: Cell-free culture medium, blue autofluorescence 405/460 nm; series mostly up to 91.3 µM
Summary of the method: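 Compound (23 nL) or DMSO pinned into cell-free MEM with 10% FBS; blue fluorescence read at 405/460 nm excitation/emission, expressed as auto-fluorescence equivalency to triamterene.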

[7] = qHTS assay to test for compound auto fluorescence at 535 nm (green) in HepG2 cell free culture (AID 720686); details: Cell-free medium, green autofluorescence 485/535 nm; series mostly up to 91.3 µM
[8] = qHTS assay to test for compound auto fluorescence at 460 nm (blue) in HepG2 cells (AID 720687); details: autofluorescence 405/460 nm, 1 h; series mostly up to 91.3 µM
Summary of the method: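 Cells (2,000/well in MEM with 10% FBS) attached overnight at 37 C, then were exposed to compound or DMSO for 1 hr at 37 C, 5% CO2. Fluorescence read at Ex/Em 405/460 nm, expressed as triamterene-equivalent signal.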

[9] = biological target: Glucocorticoid receptor (Homo sapiens) (UniProt P04150); test: qHTS assay to identify small molecule agonists of the glucocorticoid receptor (GR) signaling pathway (AID 720691; active = well fitted activation curve with a large enough effect in the signal ratio in the repeat runs, not every such curve was filed as active; the % refers to the signal ratio); details: GR-bla HeLa, beta-lactamase reporter ratio, 18 h; series mostly up to 62.4 µM
Glucocorticoid receptor (Homo sapiens), sequence (P04150 whole entry, looked up): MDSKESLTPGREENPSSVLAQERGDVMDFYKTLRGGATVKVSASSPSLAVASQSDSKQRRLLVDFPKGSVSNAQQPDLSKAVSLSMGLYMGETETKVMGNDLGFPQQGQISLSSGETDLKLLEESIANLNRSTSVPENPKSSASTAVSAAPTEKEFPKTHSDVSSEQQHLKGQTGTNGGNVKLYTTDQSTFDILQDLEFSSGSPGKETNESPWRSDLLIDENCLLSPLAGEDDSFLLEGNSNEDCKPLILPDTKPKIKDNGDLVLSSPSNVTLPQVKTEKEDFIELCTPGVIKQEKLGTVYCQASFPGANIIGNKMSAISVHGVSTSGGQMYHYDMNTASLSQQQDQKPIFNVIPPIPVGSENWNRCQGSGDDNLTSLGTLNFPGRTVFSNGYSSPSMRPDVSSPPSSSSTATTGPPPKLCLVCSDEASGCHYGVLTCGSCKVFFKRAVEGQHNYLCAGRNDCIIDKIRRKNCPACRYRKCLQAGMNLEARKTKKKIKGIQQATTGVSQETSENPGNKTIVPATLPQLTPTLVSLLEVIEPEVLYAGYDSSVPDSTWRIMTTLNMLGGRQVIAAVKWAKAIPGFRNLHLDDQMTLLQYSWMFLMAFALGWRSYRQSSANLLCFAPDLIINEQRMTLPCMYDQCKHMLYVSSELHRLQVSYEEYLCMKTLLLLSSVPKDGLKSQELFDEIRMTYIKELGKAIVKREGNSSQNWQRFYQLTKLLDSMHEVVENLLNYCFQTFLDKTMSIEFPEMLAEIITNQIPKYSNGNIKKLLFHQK
Summary of the method: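 Fluorescence intensity from LiveBLAzer B/G FRET substrate (2 h, room temperature) reports beta-lactamase expression driven by the glucocorticoid response element in GR-bla HeLa cells after 18 h compound exposure at 37 C.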

[10] = biological target: Glucocorticoid receptor (Homo sapiens) (UniProt P04150); test: qHTS assay to identify small molecule antagonists of the glucocorticoid receptor (GR) signaling pathway (AID 720692; active = well fitted inhibition curve with a large enough effect in the signal ratio in the repeat runs, not every such curve was filed as active; the % refers to the signal ratio); details: GR-bla HeLa, beta-lactamase FRET ratio, dexamethasone-stimulated, 18 h; series mostly up to 58.5 µM
Summary of the method: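 HeLa GR-bla cells; cmpd + dex 5 nM final, 18 h 37 C; LiveBLAzer B/G FRET substrate 2 h RT; fluorescence intensity read. Antagonist mode, qHTS.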
% is scaled to controls: 0 for no effect and ±100 for the full control effect.

O=S(O)(O)=S
inactive: fluorescence, % of fluorescein [1] -0.0177% [at 3.72 µM] | fluorescence, % of fluorescent control [2] -0.0004% [at 3.72 µM] | activity change [3] -0.0159% [at 3.72 µM] | fluorescence, % of fluorescent control [4] -0.356% [at 3.72 µM] | fluorescence, % of Rose Bengal [5] -0.0109% [at 3.72 µM] | fluorescence, % of fluorescent control [6] -0.093% [at 3.72 µM] | fluorescence, % of fluorescein control [7] 0.0353% [at 3.72 µM] | fluorescence, % of fluorescent control [8] -0.0508% [at 3.72 µM]

CCN(CC)CC(=O)Nc1c(C)cccc1C
inactive: outcome [1] | outcome [2] | outcome [3] | outcome [4] | outcome [5] | outcome [6] | outcome [7] | outcome [8] | Potency [9] | outcome [10]

FC(F)(F)c1ccccc1-n1ccnc1
inactive: outcome [1] | outcome [2] | outcome [3] | outcome [4] | outcome [5] | outcome [6] | outcome [7] | outcome [8] | Potency [9] | outcome [10]

CNS(=O)(=O)CCc1ccc2[nH]cc(C3CCN(C)CC3)c2c1
inactive: outcome [1] | outcome [2] | outcome [3] | outcome [4] | outcome [5] | outcome [6] | outcome [7] | outcome [8] | Potency [9] | outcome [10]

O=C(O)c1cc(Br)c(O)c(Br)c1
inactive: outcome [1] | outcome [2] | outcome [3] | outcome [4] | outcome [5] | outcome [6] | outcome [7] | outcome [8] | Potency [9] | outcome [10]

OCCCCC(O)CO (stereo not drawn)
inactive: outcome [1] | outcome [2] | outcome [3] | outcome [4] | outcome [5] | outcome [6] | outcome [7] | outcome [8] | Potency [9] | outcome [10]

CC(=O)N[C@@H](CCC(=O)O)C(=O)O
inactive: outcome [1] | outcome [2] | outcome [3] | outcome [4] | outcome [5] | outcome [6] | outcome [7] | outcome [8] | Potency [9] | outcome [10]

Nc1cccc(O)c1
inactive: outcome [1] | outcome [2] | outcome [3] | outcome [4] | outcome [5] | outcome [6] | outcome [7] | outcome [8] | Potency [9] | outcome [10]

COP(=O)(OC)OC(c1ccc(Cl)cc1)P(=O)(OC)OC (stereo not drawn)
inactive: outcome [1] | outcome [2] | outcome [3] | outcome [4] | outcome [5] | outcome [6] | outcome [7] | outcome [8] | Potency [9] | outcome [10]

Cc1ccc2c(c1)OCC(=O)CO2
inactive: outcome [1] | outcome [2] | outcome [3] | outcome [4] | outcome [5] | outcome [6] | outcome [7] | outcome [8] | Potency [9] | outcome [10]

CN(C)CCOCCO
inactive: outcome [1] | outcome [2] | outcome [3] | outcome [4] | outcome [5] | outcome [6] | outcome [7] | outcome [8] | Potency [9] | outcome [10]

O=Cc1ccc(Cl)c(Cl)c1
inactive: outcome [1] | outcome [2] | outcome [3] | outcome [4] | outcome [5] | outcome [6] | outcome [7] | outcome [8] | Potency [9] | outcome [10]

CCCCN
inactive: outcome [1] | outcome [2] | outcome [3] | outcome [4] | outcome [5] | outcome [6] | outcome [7] | outcome [8] | Potency [9] | outcome [10]

CC1=C(C(=O)O)N2C(=O)[C@@H](NC(=O)[C@H](N)c3ccc(O)cc3)[C@H]2SC1
inactive: fluorescence, % of fluorescein [1] 0.159% [at 18.6 µM] | fluorescence, % of fluorescent control [2] 0.558% [at 18.6 µM] | activity change [3] 0.0539% [at 18.6 µM] | fluorescence, % of fluorescent control [4] -0.034% [at 18.6 µM] | fluorescence, % of Rose Bengal [5] -0.146% [at 18.6 µM] | fluorescence, % of fluorescent control [6] 0.197% [at 18.6 µM] | fluorescence, % of fluorescein control [7] 0.179% [at 18.6 µM] | fluorescence, % of fluorescent control [8] 0.189% [at 18.6 µM] | Potency [9] | outcome [10]

Cc1ccc(C=O)cc1C
inactive: outcome [1] | outcome [2] | outcome [3] | outcome [4] | outcome [5] | outcome [6] | outcome [7] | outcome [8] | Potency [9] | outcome [10]

C[C@@H](O)[C@H]1C(=O)N2C(C(=O)O)=C(SCCN=CN)C[C@H]12
inactive: fluorescence, % of fluorescein [1] 0.0698% [at 18.6 µM] | fluorescence, % of fluorescent control [2] 1.12% [at 18.6 µM] | activity change [3] -0.0504% [at 18.6 µM] | fluorescence, % of fluorescent control [4] -0.0922% [at 18.6 µM] | fluorescence, % of Rose Bengal [5] 0.208% [at 18.6 µM] | fluorescence, % of fluorescent control [6] 1.1% [at 18.6 µM] | fluorescence, % of fluorescein control [7] 0.0651% [at 18.6 µM] | fluorescence, % of fluorescent control [8] 0.982% [at 18.6 µM] | Potency [9] | outcome [10]

CC1COc2ccccc2N1 (stereo not drawn)
inactive: outcome [1] | outcome [2] | outcome [3] | outcome [4] | outcome [5] | outcome [6] | outcome [7] | outcome [8] | Potency [9] | outcome [10]
